Of roughly 7,900 targets only a part is listed; those with a hit were picked by preference. About 0.6% of all pairs of compound and target were hits.
Experiments:
Test in all cases: log2 fold change, soluble protein after heating vs DMSO (PISA); higher = thermal stabilisation; K562 cells, 10 uM, 30 min; active = over 0.2 and 3.5 SD of the protein, either way, in both replicates (recomputed)
YWHAB = YWHAB (UniProt P31946)
Outline: (§1)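 K562 cells at 2×10^6 cells/mL were treated for 30 min with 10 μM compound, and aliquots were heated for 3 min over 48°C-58°C before pooling. Extraction used PBS with 0.5% NP-40 at 4°C, and soluble protein was the supernatant after 21,000xg for 90 min, measured by TMTpro 16plex LC-MS/MS with channel sums equalised. Thermal stability values, relative to control samples and from duplicates, are log2 fold changes.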

YWHAQ = YWHAQ (UniProt P27348)
Outline: as §1

YWHAZ [1] = target: YWHAZ (UniProt E7ESK7)
Outline: as §1

YWHAZ [2] = target: YWHAZ (UniProt P63104)
Outline: as §1

YY1 = YY1 (UniProt P25490)
Outline: as §1

ZADH2 = ZADH2 (UniProt Q8N4Q0)
Outline: as §1

ZBTB21 = ZBTB21 (UniProt Q9ULJ3)
Outline: as §1

ZBTB43 = ZBTB43 (UniProt O43298)
Outline: as §1

ZC3H18 = ZC3H18 (UniProt Q86VM9)
Outline: as §1

ZC3H8 = ZC3H8 (UniProt Q8N5P1)
Outline: as §1

ZC3HC1 = ZC3HC1 (UniProt Q86WB0)
Outline: as §1

ZCCHC9 = ZCCHC9 (UniProt Q8N567)
Outline: as §1

ZDHHC17 = ZDHHC17 (UniProt Q8IUH5)
Outline: as §1

ZDHHC20 = ZDHHC20 (UniProt Q5W0Z9)
Outline: as §1

ZDHHC5 = ZDHHC5 (UniProt Q9C0B5)
Outline: as §1

ZDHHC6 = ZDHHC6 (UniProt Q9H6R6)
Outline: as §1

ZDHHC7 isoform 2 = ZDHHC7 isoform 2 (UniProt Q9NXF8)
Outline: as §1

ZDHHC8 isoform 3 = ZDHHC8 isoform 3 (UniProt Q9ULC8)
Outline: as §1

ZBTB17 isoform 2 = ZBTB17 isoform 2 (UniProt Q13105)
Outline: as §1

Measured: log2 fold change

Chain of ZCCHC9 (Q8N567 whole entry, looked up): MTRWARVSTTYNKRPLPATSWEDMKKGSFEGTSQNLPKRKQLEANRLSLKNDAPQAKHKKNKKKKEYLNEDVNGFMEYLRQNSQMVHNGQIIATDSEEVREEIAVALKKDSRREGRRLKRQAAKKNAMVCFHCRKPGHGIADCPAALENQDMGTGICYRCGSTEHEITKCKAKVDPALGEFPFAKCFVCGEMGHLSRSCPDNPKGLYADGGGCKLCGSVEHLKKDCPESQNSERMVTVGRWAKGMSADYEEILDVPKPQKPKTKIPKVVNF
Chain of ZC3HC1 (Q86WB0 whole entry, looked up): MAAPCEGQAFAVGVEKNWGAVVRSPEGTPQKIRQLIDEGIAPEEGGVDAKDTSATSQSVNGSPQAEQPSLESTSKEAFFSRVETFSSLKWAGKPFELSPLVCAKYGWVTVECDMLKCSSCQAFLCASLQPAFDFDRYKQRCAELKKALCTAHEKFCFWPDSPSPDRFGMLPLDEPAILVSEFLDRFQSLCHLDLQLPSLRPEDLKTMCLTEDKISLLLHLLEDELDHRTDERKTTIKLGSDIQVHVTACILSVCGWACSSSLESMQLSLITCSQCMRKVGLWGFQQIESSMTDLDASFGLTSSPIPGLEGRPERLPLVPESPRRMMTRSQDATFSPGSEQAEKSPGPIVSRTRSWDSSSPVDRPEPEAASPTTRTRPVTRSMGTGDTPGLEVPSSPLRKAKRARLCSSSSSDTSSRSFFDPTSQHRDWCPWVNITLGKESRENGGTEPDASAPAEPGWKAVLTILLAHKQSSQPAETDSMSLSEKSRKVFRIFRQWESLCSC
Chain of YWHAQ (P27348 whole entry, looked up): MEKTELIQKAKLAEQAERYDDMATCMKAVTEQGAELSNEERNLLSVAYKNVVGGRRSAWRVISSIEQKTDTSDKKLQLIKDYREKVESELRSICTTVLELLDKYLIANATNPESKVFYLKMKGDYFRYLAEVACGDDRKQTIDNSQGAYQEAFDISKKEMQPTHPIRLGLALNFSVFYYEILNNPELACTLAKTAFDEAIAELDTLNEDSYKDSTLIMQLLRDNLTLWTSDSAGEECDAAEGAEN
Chain of ZDHHC8 isoform 3 (Q9ULC8 whole entry, looked up, canonical isoform): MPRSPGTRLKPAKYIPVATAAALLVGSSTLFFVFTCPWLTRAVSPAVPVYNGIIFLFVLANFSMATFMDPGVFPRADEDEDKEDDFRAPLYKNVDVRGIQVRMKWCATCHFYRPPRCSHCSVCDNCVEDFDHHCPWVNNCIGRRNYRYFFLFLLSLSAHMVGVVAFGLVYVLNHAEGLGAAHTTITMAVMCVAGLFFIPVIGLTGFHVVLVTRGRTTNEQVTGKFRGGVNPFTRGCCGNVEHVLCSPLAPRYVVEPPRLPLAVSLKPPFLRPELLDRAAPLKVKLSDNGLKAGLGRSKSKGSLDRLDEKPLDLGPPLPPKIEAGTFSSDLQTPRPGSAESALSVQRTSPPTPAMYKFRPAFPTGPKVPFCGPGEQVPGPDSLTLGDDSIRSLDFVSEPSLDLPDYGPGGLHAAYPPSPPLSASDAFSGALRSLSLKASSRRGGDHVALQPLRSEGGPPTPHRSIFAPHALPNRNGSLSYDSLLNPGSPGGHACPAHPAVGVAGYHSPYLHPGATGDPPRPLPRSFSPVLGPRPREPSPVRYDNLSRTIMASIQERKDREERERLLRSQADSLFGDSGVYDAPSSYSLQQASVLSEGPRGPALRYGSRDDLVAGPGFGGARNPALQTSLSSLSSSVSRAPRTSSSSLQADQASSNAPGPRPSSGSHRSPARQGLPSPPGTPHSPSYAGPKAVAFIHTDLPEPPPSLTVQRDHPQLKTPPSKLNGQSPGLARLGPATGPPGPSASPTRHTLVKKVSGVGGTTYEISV
Chain of ZDHHC6 (Q9H6R6 whole entry, looked up): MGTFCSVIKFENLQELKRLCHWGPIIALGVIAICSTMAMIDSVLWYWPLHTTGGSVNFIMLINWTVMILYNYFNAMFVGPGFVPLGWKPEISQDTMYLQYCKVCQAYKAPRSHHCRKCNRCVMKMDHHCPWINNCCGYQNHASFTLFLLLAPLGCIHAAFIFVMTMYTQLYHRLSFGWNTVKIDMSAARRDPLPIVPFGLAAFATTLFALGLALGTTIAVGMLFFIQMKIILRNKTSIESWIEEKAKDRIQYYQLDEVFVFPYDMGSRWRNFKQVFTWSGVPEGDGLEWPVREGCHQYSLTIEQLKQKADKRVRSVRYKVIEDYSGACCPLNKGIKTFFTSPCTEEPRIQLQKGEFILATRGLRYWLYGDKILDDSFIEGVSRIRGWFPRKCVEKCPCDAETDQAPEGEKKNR
Chain of YWHAB (P31946 whole entry, looked up): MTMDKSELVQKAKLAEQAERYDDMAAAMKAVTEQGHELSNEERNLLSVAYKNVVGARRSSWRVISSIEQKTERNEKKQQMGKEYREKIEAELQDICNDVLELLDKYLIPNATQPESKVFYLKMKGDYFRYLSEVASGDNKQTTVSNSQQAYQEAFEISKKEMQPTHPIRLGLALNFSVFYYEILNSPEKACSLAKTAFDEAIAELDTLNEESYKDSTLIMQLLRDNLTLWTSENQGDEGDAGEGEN
Chain of ZBTB17 isoform 2 (Q13105 whole entry, looked up, canonical isoform): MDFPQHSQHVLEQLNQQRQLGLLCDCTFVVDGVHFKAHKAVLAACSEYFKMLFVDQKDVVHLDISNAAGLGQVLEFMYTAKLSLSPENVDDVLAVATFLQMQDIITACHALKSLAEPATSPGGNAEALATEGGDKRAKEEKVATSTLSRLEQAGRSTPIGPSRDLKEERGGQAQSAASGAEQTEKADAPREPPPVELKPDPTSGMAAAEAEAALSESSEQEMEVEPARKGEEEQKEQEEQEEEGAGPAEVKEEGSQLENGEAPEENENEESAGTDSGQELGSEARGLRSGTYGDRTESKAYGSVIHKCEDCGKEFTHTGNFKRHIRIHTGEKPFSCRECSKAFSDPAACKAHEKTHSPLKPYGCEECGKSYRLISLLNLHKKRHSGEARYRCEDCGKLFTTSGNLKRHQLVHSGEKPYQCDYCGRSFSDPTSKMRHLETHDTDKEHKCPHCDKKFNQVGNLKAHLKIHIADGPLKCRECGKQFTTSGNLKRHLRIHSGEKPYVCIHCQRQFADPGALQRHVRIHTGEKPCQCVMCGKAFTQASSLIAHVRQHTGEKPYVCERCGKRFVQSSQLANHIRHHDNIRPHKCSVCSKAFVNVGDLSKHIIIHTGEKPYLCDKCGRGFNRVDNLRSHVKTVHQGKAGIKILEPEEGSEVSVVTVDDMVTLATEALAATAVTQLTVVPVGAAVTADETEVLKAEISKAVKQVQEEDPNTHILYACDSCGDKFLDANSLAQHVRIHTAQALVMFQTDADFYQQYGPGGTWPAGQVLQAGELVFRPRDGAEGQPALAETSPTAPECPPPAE
Chain of ZDHHC17 (Q8IUH5 whole entry, looked up): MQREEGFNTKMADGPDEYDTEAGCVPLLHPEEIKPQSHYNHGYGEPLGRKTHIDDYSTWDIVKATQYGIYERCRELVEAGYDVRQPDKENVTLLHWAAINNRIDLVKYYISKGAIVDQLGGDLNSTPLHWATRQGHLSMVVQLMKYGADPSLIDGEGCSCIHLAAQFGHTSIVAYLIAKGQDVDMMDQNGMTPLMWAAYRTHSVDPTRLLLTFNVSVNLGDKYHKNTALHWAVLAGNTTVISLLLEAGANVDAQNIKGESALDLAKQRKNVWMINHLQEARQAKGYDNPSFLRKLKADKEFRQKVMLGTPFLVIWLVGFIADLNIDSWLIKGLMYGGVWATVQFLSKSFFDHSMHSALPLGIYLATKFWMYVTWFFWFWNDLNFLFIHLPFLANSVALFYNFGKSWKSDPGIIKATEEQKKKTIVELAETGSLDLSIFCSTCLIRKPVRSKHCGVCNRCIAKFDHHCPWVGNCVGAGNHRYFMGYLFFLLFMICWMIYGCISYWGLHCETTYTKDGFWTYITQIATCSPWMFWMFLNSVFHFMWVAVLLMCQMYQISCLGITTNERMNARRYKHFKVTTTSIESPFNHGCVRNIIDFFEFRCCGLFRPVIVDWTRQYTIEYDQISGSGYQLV
Chain of ZBTB43 (O43298 whole entry, looked up): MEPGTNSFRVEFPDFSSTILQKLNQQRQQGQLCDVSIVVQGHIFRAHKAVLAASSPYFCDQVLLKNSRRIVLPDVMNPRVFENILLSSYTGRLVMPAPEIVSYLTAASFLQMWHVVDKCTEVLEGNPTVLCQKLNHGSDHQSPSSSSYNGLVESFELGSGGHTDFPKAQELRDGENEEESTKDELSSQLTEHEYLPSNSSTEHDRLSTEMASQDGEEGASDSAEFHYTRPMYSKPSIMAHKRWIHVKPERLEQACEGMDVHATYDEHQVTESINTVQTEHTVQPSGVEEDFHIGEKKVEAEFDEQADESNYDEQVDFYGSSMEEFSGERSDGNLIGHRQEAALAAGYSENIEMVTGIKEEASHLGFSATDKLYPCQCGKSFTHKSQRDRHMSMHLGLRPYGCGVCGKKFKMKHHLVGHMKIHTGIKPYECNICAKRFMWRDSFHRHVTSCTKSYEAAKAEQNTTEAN
Chain of YY1 (P25490 whole entry, looked up): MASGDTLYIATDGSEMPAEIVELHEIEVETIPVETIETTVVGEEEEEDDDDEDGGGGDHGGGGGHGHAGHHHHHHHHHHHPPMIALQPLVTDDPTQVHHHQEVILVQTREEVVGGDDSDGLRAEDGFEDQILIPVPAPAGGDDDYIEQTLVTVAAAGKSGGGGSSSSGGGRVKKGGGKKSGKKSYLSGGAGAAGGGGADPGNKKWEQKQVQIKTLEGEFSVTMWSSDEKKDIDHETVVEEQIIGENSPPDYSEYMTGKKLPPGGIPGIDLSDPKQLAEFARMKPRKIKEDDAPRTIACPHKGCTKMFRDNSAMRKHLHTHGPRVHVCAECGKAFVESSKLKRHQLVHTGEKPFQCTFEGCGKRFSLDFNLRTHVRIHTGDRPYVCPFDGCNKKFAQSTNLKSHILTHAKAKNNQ

CC[C@H](C)[C@H](NC(=O)[C@H]([C@@H](C)CC)N(C)C(C)=O)C(=O)N[C@H](C(=O)N[C@@H](CC(C)C)C(=O)[C@@]1(C)CO1)[C@@H](C)O [epoxomicin]
inactive: YWHAB 0.018 | YWHAQ 0.111 | YWHAZ [1] -0.075 | YWHAZ [2] 0.041 | YY1 -0.003 | ZADH2 0.077 | ZBTB21 -0.168 | ZBTB43 -0.054 | ZC3H18 -0.059 | ZC3H8 -0.107 | ZC3HC1 0.1 | ZCCHC9 -0.303 | ZDHHC17 -0.044 | ZDHHC20 -0.102 | ZDHHC5 -0.083 | ZDHHC6 -0.052 | ZDHHC7 isoform 2 0.124 | ZDHHC8 isoform 3 -0.037

CC(C)(O)CC(=O)NCCn1ccc2ncnc(Nc3ccc(Oc4cccc(C(F)(F)F)c4)c(Cl)c3)c21
active: ZADH2 -0.323 | ZDHHC6 -0.932 | ZDHHC8 isoform 3 0.486
inactive: YWHAB -0.013 | YWHAQ -0.084 | YWHAZ [1] 0.021 | YWHAZ [2] 0.027 | YY1 -0.026 | ZBTB21 0.101 | ZBTB43 0.175 | ZC3H18 0.034 | ZC3H8 0.064 | ZC3HC1 -0.179 | ZCCHC9 0.166 | ZDHHC17 0.062 | ZDHHC20 -0.082 | ZDHHC5 0.033 | ZDHHC7 isoform 2 -0.026

CN1CC[C@H](c2c(O)cc(O)c3c(=O)cc(-c4ccccc4Cl)oc23)[C@H](O)C1 [alvocidib]
inactive: YWHAB -0.06 | YWHAQ -0.192 | YWHAZ [1] -0.003 | YWHAZ [2] -0.056 | YY1 -0.099 | ZADH2 -0.05 | ZBTB21 -0.067 | ZBTB43 0.008 | ZC3H18 -0.217 | ZC3H8 0.189 | ZC3HC1 -0.318 | ZCCHC9 0.321 | ZDHHC17 -0.027 | ZDHHC20 -0.016 | ZDHHC5 -0.038 | ZDHHC7 isoform 2 0.077

Cc1ccc(C(=O)N(CCCN)[C@@H](c2nc3cc(Cl)ccc3c(=O)n2Cc2ccccc2)C(C)C)cc1 [ispinesib]
inactive: YWHAB 0.053 | YWHAQ 0.241 | YWHAZ [1] -0.11 | YWHAZ [2] 0.149 | YY1 -0.147 | ZADH2 -0.107 | ZBTB21 -0.09 | ZBTB43 0.164 | ZC3H18 0.039 | ZC3H8 -0.016 | ZC3HC1 -0.027 | ZCCHC9 -0.353 | ZDHHC17 0.023 | ZDHHC20 -0.076 | ZDHHC5 -0.035 | ZDHHC7 isoform 2 0.126

Cn1cc(-c2ccc3nnc(C(F)(F)c4ccc5ncccc5c4)n3n2)cn1
inactive: YWHAB -0.037 | YWHAQ -0.066 | YWHAZ [1] -0.007 | YWHAZ [2] -0.045 | YY1 -0.056 | ZADH2 0.107 | ZBTB21 -0.009 | ZBTB43 -0.054 | ZC3H18 0.008 | ZC3H8 -0.056 | ZC3HC1 0.038 | ZCCHC9 -0.081 | ZDHHC17 -0.029 | ZDHHC20 0.048 | ZDHHC5 -0.009 | ZDHHC7 isoform 2 0.091

CCCc1cc(C)[nH]c(=O)c1CNC(=O)c1cc(-c2ccnc(N3CCN(C)CC3)c2)cc2c1cnn2C(C)C
inactive: YWHAB -0.031 | YWHAQ 0.241 | YWHAZ [1] -0.393 | YWHAZ [2] 0.056 | YY1 -0.006 | ZADH2 0.004 | ZBTB17 isoform 2 -0.158 | ZBTB21 -0.008 | ZC3H18 -0.011 | ZC3H8 -0.027 | ZC3HC1 0.029 | ZCCHC9 0.057 | ZDHHC17 -0.061 | ZDHHC20 -0.079 | ZDHHC5 0.095

COc1cc(C(=O)O)ccc1NC(=O)[C@@H]1N[C@@H](CC(C)(C)C)[C@](C#N)(c2ccc(Cl)cc2F)[C@H]1c1cccc(Cl)c1F [idasanutlin]
inactive: YWHAB -0.053 | YWHAQ -0.084 | YWHAZ [1] -0.061 | YWHAZ [2] -0.026 | YY1 0.077 | ZADH2 -0.235 | ZBTB21 0.026 | ZBTB43 0.002 | ZC3H18 0.23 | ZC3H8 0.109 | ZC3HC1 -0.012 | ZCCHC9 0.139 | ZDHHC17 -0.048 | ZDHHC20 -0.014 | ZDHHC5 -0.111 | ZDHHC7 isoform 2 -0.013

O=C1NC(=NCc2cccs2)S/C1=C\c1ccc2ncccc2c1
inactive: YWHAB 0.023 | YWHAQ -0.201 | YWHAZ [1] -0.13 | YWHAZ [2] -0.154 | YY1 -0.014 | ZADH2 0.042 | ZBTB21 -0.024 | ZBTB43 -0.081 | ZC3H18 0.003 | ZC3H8 -0.062 | ZC3HC1 0.077 | ZCCHC9 -0.035 | ZDHHC17 0.064 | ZDHHC20 -0.125 | ZDHHC5 0.091 | ZDHHC7 isoform 2 0.161

O=C(Nc1cccc(Nc2ncc(Br)c(NCCc3cnc[nH]3)n2)c1)N1CCCC1
inactive: YWHAB 0.006 | YWHAQ -0.089 | YWHAZ [1] -0.031 | YWHAZ [2] 0.011 | YY1 -0.065 | ZADH2 0.001 | ZBTB17 isoform 2 -0.014 | ZBTB21 0.107 | ZBTB43 -0.052 | ZC3H18 -0.126 | ZC3H8 0.038 | ZC3HC1 -0.078 | ZCCHC9 0.08 | ZDHHC17 0.011 | ZDHHC20 -0.025 | ZDHHC5 -0.076 | ZDHHC7 isoform 2 0.028 | ZDHHC8 isoform 3 0.06

CCN(CCCOc1ccc2c(Nc3cc(CC(=O)Nc4cccc(F)c4)[nH]n3)ncnc2c1)CCOP(=O)(O)O [barasertib]
inactive: YWHAB 0.003 | YWHAQ 0.006 | YWHAZ [1] 0.114 | YWHAZ [2] -0.002 | YY1 -0.01 | ZADH2 0.049 | ZBTB17 isoform 2 -0.048 | ZBTB21 -0.043 | ZBTB43 -0.105 | ZC3H18 -0.05 | ZC3H8 -0.075 | ZC3HC1 0.108 | ZCCHC9 -0.094 | ZDHHC17 0.067 | ZDHHC20 0.022 | ZDHHC5 -0.001 | ZDHHC8 isoform 3 0.028

Cc1ccc(NC(=O)c2ccc(CN3CC[C@H](N(C)C)C3)c(C(F)(F)F)c2)cc1Nc1nccc(-c2cncnc2)n1 [bafetinib]
inactive: YWHAB -0.008 | YWHAQ -0.035 | YWHAZ [1] -0.131 | YWHAZ [2] -0.022 | YY1 -0.044 | ZADH2 -0.08 | ZBTB17 isoform 2 0.07 | ZBTB21 0.194 | ZBTB43 -0.006 | ZC3H18 0.033 | ZC3H8 0.052 | ZC3HC1 0.018 | ZCCHC9 0.144 | ZDHHC17 -0.007 | ZDHHC20 0.104 | ZDHHC5 0 | ZDHHC8 isoform 3 -0.03

COc1cc(Nc2ncc3c(n2)-c2ccc(Cl)cc2C(c2c(F)cccc2OC)=NC3)ccc1C(=O)O [alisertib]
inactive: YWHAB 0.012 | YWHAQ -0.001 | YWHAZ [1] -0.041 | YWHAZ [2] -0.028 | YY1 -0.062 | ZADH2 0.021 | ZBTB17 isoform 2 0.136 | ZBTB21 -0.154 | ZC3H18 -0.085 | ZC3H8 -0.082 | ZC3HC1 0.024 | ZCCHC9 -0.083 | ZDHHC17 -0.02 | ZDHHC20 -0.052 | ZDHHC5 -0.107

FC(F)(F)c1ccc(/C=C/c2nc(COc3ccc(CCCCn4ccnn4)cc3)co2)cc1 [mubritinib]
inactive: YWHAB 0.045 | YWHAQ 0.049 | YWHAZ [1] 0.11 | YWHAZ [2] 0.015 | YY1 -0.055 | ZBTB17 isoform 2 -0.131 | ZBTB21 0.003 | ZC3H18 -0.042 | ZC3H8 -0.102 | ZC3HC1 -0.049 | ZCCHC9 -0.087 | ZDHHC17 0.051 | ZDHHC20 0.03 | ZDHHC5 0.025
active: ZADH2 -0.294

NC(=O)c1cnc(N[C@@H]2CCCC[C@@H]2N)nc1Nc1cccc(-n2nccn2)c1
inactive: YWHAB -0.05 | YWHAQ 0.172 | YWHAZ [1] -0.186 | YWHAZ [2] 0.108 | YY1 -0.037 | ZADH2 -0.025 | ZBTB21 -0.044 | ZBTB43 0.092 | ZC3H18 -0.221 | ZC3H8 0.08 | ZC3HC1 -0.054 | ZCCHC9 0.049 | ZDHHC17 -0.003 | ZDHHC20 -0.001 | ZDHHC5 -0.01 | ZDHHC7 isoform 2 -0.064

CN(CCOc1ccc(C[C@@H]2SC(=O)NC2=O)cc1)c1ccccn1 (racemic) [rosiglitazone]
inactive: YWHAB 0.038 | YWHAQ 0.012 | YWHAZ [1] 0.019 | YWHAZ [2] 0.008 | YY1 -0.015 | ZADH2 0.063 | ZBTB17 isoform 2 0.063 | ZBTB21 0.103 | ZBTB43 0.052 | ZC3H18 -0.036 | ZC3H8 -0.171 | ZC3HC1 0.086 | ZCCHC9 -0.131 | ZDHHC17 0.052 | ZDHHC20 0.059 | ZDHHC5 -0.016 | ZDHHC8 isoform 3 0.038

Fc1ccc(Cl)cc1-c1nc(Nc2ccncc2)c2nccnc2n1
inactive: YWHAB 0.048 | YWHAQ 0.146 | YWHAZ [1] 0.099 | YWHAZ [2] 0.081 | YY1 0.073 | ZADH2 -0.011 | ZBTB21 -0.022 | ZBTB43 -0.194 | ZC3H18 -0.134 | ZC3H8 -0.275 | ZC3HC1 0.128 | ZCCHC9 -0.378 | ZDHHC17 -0.006 | ZDHHC20 0.152 | ZDHHC5 -0.002 | ZDHHC6 -0.083 | ZDHHC7 isoform 2 0.093 | ZDHHC8 isoform 3 0.028

Cc1ccc2c(=O)c3ccccc3n(CCCN)c2c1C
inactive: YWHAB -0.072 | YWHAQ -0.055 | YWHAZ [1] 0.029 | YWHAZ [2] -0.009 | ZADH2 0.038 | ZBTB21 -0.183 | ZC3H8 -0.277 | ZC3HC1 -0.091 | ZCCHC9 -0.187 | ZDHHC17 0.037 | ZDHHC20 0.028 | ZDHHC5 0.08 | ZDHHC7 isoform 2 0.005 | ZDHHC8 isoform 3 0.02
active: YY1 -0.433 | ZBTB17 isoform 2 1.05 | ZBTB43 -1.06 | ZC3H18 -0.612
